# According to PubChem BioAssay:
# Active and inactive are the calls of the source.
# Legend:
# [1] = E. coli DRC41 culture turbidity changes, primary screen, E. coli filamentation inducer project, strain DRC41, OD650, 48 h (AID 1152);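 also: E. coli MC1000 strain DRC41 lacking acrAB efflux pump and sulA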; details: E. coli DRC41 (acrAB sulA), higher = more signal, called active from +8 up or from −8 down
# [2] = small-molecule binders of probe aLefty1, primary screen, biochemical, small-molecule microarray, 635/667 nm fluorescence (AID 1153); details: higher = more signal;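 also: score merges spot fluorescence with signal-to-noise ratio from the scanned slide images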
# [3] = PSAC antagonists in infected red cells, primary screen, cell-based, P. falciparum Indochina, OD700, 1 h (AID 1154); details: P. falciparum Indochina infected RBC osmotic lysis, higher = more signal, called active from +8 up or from −8 down
# [4] = PSAC antagonists in infected red cells, primary screen, cell-based, P. falciparum Indochina, OD700, 2 h (AID 1155);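 also: lysis reports solute entry through the parasite surface anion channel PSAC; channel blockers reduce lysis of infected cells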; details: P. falciparum Indochina infected erythrocytes, osmotic lysis OD700; higher = more signal, called active from +8 up or from −8 down
# [5] = osmotic lysis modulators in infected erythrocytes, primary screen, PSAC antagonist project, cell-based, P. falciparum Indochina, OD700, 3 h (AID 1156); details: higher = more signal, called active from +8 up or from −8 down
# [6] = PSAC antagonists in infected red cells, primary screen, cell-based, P. falciparum Indochina, OD700, 18 h (AID 1157); details: P. falciparum Indochina infected erythrocytes, osmotic lysis OD700, 18 h; higher = more signal, called active from +8 up or from −8 down
# [7] = modulators of S6 phosphorylation in cells, primary screen, cell-based, A549, cytoblot, luminescence, serum-stimulated (AID 1158); details: A549 phospho-S6 cytoblot, 5 h, higher = more signal;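 also: serum-stimulated A549 lung adenocarcinoma cells; signal is phosphorylated S6 detected by cytoblot immunostaining with HRP secondary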
# [8] = molecular target: NADPH oxidase 2 (Homo sapiens) (UniProt P04839); test: NOX2-dependent H2O2 signal modulators, primary screen, NOX inhibitor project, cell-based, HEK293-NOX2, PMA-stimulated, Amplex Red fluorescence (AID 1159); details: 45 min, higher = more signal, called active from +8 up or from −8 down; also: test concentration not given here
# NADPH oxidase 2 (Homo sapiens), sequence (P04839 whole entry, looked up): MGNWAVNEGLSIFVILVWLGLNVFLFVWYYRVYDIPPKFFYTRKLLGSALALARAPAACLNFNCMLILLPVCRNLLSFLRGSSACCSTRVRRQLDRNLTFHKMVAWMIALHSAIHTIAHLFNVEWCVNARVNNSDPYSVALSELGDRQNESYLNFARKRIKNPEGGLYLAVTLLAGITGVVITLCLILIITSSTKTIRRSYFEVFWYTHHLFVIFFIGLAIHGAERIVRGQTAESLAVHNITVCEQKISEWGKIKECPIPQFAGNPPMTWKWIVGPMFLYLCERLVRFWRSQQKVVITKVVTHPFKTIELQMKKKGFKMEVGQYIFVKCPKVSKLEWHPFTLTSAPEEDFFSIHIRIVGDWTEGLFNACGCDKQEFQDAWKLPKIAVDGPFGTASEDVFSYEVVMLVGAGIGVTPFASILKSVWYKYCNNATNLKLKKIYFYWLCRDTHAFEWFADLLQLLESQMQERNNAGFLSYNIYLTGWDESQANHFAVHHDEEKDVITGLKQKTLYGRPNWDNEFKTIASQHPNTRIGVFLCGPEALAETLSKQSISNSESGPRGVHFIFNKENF
# [9] = molecular target: NADPH oxidase 4 (Homo sapiens) (UniProt Q9NPH5); test: NOX4-dependent H2O2 signal modulators, primary screen, NOX inhibitor project, cell-based, HEK293-NOX4, tetracycline-induced, Amplex Red fluorescence (AID 1160); details: 45 min, higher = more signal, called active from +8 up or from −8 down
# NADPH oxidase 4 (Homo sapiens), sequence (Q9NPH5 whole entry, looked up): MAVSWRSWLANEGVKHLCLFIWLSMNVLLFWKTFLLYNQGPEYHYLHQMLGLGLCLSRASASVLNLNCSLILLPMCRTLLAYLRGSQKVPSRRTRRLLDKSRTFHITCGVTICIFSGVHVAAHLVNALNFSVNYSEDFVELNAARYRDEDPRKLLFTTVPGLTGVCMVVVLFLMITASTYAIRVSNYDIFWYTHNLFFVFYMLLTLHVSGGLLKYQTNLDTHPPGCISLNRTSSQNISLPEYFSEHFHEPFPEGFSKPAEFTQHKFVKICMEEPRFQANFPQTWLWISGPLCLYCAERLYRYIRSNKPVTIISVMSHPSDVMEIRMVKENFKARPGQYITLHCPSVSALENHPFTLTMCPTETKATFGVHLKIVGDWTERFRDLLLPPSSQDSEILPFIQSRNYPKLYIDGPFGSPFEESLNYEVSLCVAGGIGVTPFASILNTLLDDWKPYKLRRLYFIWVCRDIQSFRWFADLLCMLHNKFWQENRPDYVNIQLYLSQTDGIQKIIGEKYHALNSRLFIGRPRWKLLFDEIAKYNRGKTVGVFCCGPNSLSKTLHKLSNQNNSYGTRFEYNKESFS
# [10] = molecular target: NADPH oxidase 5 (Homo sapiens) (UniProt Q96PH1); test: NOX5-dependent H2O2 signal modulators, primary screen, NOX inhibitor project, cell-based, HEK293-NOX5, Amplex Red fluorescence (AID 1161); details: HEK293-NOX5, ionomycin, 45 min, higher = more signal
# NADPH oxidase 5 (Homo sapiens), sequence (Q96PH1 whole entry, looked up): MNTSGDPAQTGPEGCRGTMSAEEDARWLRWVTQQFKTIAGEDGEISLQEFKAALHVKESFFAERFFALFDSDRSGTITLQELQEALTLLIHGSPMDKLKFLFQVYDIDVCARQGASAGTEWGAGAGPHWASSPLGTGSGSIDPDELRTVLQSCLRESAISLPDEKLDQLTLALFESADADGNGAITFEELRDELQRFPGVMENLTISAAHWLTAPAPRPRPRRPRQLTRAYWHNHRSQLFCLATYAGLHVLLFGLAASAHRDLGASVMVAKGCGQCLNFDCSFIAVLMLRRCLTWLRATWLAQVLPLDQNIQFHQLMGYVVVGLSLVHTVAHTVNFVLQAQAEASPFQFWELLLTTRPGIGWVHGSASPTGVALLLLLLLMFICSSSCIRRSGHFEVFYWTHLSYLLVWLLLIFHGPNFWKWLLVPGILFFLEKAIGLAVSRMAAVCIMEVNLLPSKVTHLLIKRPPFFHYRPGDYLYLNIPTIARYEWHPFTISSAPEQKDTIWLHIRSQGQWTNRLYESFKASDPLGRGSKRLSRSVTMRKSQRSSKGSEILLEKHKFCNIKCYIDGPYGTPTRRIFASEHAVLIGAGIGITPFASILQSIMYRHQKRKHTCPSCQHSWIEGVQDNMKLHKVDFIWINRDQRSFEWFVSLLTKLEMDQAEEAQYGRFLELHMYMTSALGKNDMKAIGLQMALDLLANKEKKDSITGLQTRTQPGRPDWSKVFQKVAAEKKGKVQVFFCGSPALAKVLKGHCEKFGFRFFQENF
# [11] = A549 cell viability effects, profiling panel, calcein-AM fluorescence, 48 h, basal (AID 1162); details: higher = more signal; also: test concentration not given here
# [12] = adipocyte viability effects, profiling panel, cell-based, 3T3-L1 adipocytes, calcein-AM fluorescence, 48 h, basal (AID 1163); details: 3T3-L1 adipocytes viability, higher = more signal; also: test concentration not given here
# [13] = HepG2 cell viability effects, profiling panel, calcein-AM fluorescence, 48 h, basal (AID 1164); details: higher = more signal; also: test concentration not given here
# [14] = MM1S cell viability effects, profiling panel, calcein-AM fluorescence, 48 h, basal (AID 1165); details: higher = more signal;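 also: viability of MM1S multiple myeloma cells under basal unstimulated conditions; test concentration not given here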
# [15] = basal RPMI8226 viability, no added stimulus, profiling panel, cell-based, calcein-AM fluorescence, 48 h, PK04 Diversity Set (AID 1166); details: RPMI8226 myeloma viability, higher = more signal;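 also: cells grown under basal conditions without added stimulus; test concentration not given here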
# [16] = basal HepG2 mitochondrial membrane potential changes, profiling panel, cell-based, JC-1 fluorescence, 24 h, 100 nL compound (AID 1167); details: higher = more signal; also: test concentration not given here
# [17] = basal 3T3-L1 adipocyte mitochondrial potential changes, profiling panel, cell-based, JC-1 fluorescence, 3T3-L1 adipocytes, 24 h, 100 nL compound (AID 1168); details: JC-1 mitochondrial fluorescence, higher = more signal, called active from +8 up or from −8 down; also: test concentration not given here
# [18] = basal RPMI8226 mitochondrial membrane potential changes, profiling panel, cell-based, JC-1 fluorescence, 24 h, 100 nL compound (AID 1169); details: RPMI8226 myeloma, JC-1 mitochondrial potential fluorescence, higher = more signal; also: test concentration not given here
# [19] = basal MM1S mitochondrial membrane potential changes, profiling panel, cell-based, JC-1 fluorescence, 24 h, 100 nL compound (AID 1170); details: higher = more signal; also: test concentration not given here
# [20] = A549 lung cancer cell viability effects, profiling panel, resazurin fluorescence, 24 h, PK04 Diversity Set (AID 1171); details: higher = more signal, called active from +8 up or from −8 down; also: test concentration not given here
SMILES,z-score [1],composite z-score [2],z-score [3],z-score [4],z-score [5],z-score [6],z-score [7],z-score [8],z-score [9],z-score [10],z-score [11],z-score [12],z-score [13],z-score [14],z-score [15],z-score [16],z-score [17],z-score [18],z-score [19],z-score [20]
CC(C)OC(=O)C=C1C[C@@H](c2ccccn2)O[C@@H](c2ccccn2)O1,-0.167 (inactive),-0.0559,5.54 (inactive),1.2 (inactive),-0.277 (inactive),0.562 (inactive),-0.0693,-0.223 (inactive),-0.461 (inactive),-0.405,-0.564,-0.631,-0.217,0.667,-1.14,-0.894,-0.341 (inactive),0.65,-0.816,0.118 (inactive)
C=C(CCCC)C(=O)CC[C@@H](OC(=O)c1ccccc1-c1ccccc1C(=O)O)c1ccc(OCCO)cc1,-0.181 (inactive),-0.23,17.2 (active),1.73 (inactive),1.15 (inactive),0.602 (inactive),0.276,2.45 (inactive),0.216 (inactive),-0.936,-0.465,1.22,0.515,-3.37,-3.04,-1.4,-1.03 (inactive),-0.659,-0.137,0.128 (inactive)
CC(C)C(CO)N1C(=O)[C@@H]2C3C(=O)OCCC/C=C\[C@H]3OC23C=CCN(CCN2CCOCC2)C(=O)[C@@H]13 (stereo not given in full),-0.385 (inactive),-0.07,0.81 (inactive),0.179 (inactive),0.148 (inactive),0.16 (inactive),-0.158,1 (inactive),0.401 (inactive),1.4,1.12,-0.453,-0.66,0.171,-0.378,-0.936,-0.173 (inactive),-0.759,-0.359,-0.702 (inactive)
COC(=O)[C@@]1(Cc2ccc(OC)cc2)[C@H]2c3cc(C(=O)N(C)C)n(CCc4ccccn4)c3C[C@H]2CN1C(=O)c1ccccc1,-1.83 (inactive),1.64,3.81 (inactive),1.77 (inactive),1.01 (inactive),1.58 (inactive),-0.334,0.63 (inactive),-0.925 (inactive),-1.04,-0.982,-0.812,-0.173,-1.19,-2.59,-0.0203,-1.04 (inactive),-0.772,-1.35,-0.735 (inactive)
[N-]=[N+]=Nc1ccccc1[C@H]1OC(c2ccc(OCCCO)cc2)=N[C@@]1(CCS(=O)(=O)c1ccccc1)C(=O)NCC(O)CO (stereo not given in full),-0.562 (inactive),0.0919,29.7 (active),28.2 (active),1.72 (inactive),2.09 (inactive),-0.235,1.09 (inactive),-0.0647 (inactive),-1.07,-0.0714,0.638,0.0911,-0.826,0.395,-1.16,-0.22 (inactive),0.311,-0.0714,0.859 (inactive)
CCOC(=O)C[C@H]1[C@H](OC(=O)c2cc3ccccc3oc2=O)[C@@H](NC(=O)c2ccccc2)c2cc(OCCCO)ccc2N1C(=O)c1ccc2ccccc2n1,0.0582 (inactive),-0.0969,10.4 (active),1.33 (inactive),1.17 (inactive),0.599 (inactive),-0.253,0.543 (inactive),0.43 (inactive),1.44,0.282,0.785,-0.112,-0.0357,-1.08,-0.314,0.122 (inactive),-0.311,-0.0496,-0.886 (inactive)
COCCOC(=O)N1C(=O)[C@@]2(c3cc(C#Cc4ccc(OC)cc4)ccc31)[C@H](c1ccc(O)cc1)N1[C@H](c3ccccc3)[C@H](c3ccccc3)OC(=O)[C@H]1[C@@H]2C(=O)N1CCc2cc(OC)c(OC)cc2C1,0.892 (inactive),0.134,1.92 (inactive),1.19 (inactive),0.401 (inactive),0.827 (inactive),0.035,0.478 (inactive),0.398 (inactive),1.08,-0.548,1.22,-0.486,-0.0636,-0.063,0.793,2.76 (inactive),0.188,0.108,0.776 (inactive)
CN1C(=O)C2C=CC(C(O)C3CC=CCC3)N(N(c3ccccc3)c3ccccc3)C2C1=O (stereo not given),-0.866 (inactive),0.329,0.19 (inactive),1.01 (inactive),-0.255 (inactive),1.29 (inactive),-0.496,-0.625 (inactive),0.21 (inactive),0.224,-0.0631,-1.9,0.125,0.535,-0.785,-0.77,-0.339 (inactive),-0.23,-0.711,-0.501 (inactive)
COc1ccc([C@H]2OC[C@@H]3C[C@@H](Cc4ccccc4)C(=O)N32)cc1,-0.783 (inactive),0.25,2.1 (inactive),0.0371 (inactive),-0.59 (inactive),0.308 (inactive),-0.597,1.25 (inactive),0.524 (inactive),-0.604,-0.706,0.0138,0.305,-2.13,0.215,-0.478,-0.0784 (inactive),0.183,-0.0676,0.194 (inactive)
